Among the test systems are BLK; BMPR1A; BMPR1B; BMPR2; BMX; BRAF; BRSK1; BRSK2; BTK; BUB1; CAMK1B; CAMK1D; CAMK1G; CAMK1; CAMK2A; CAMK2B; CAMK2D; CAMK2G; CAMK4.
What all share (conditions): concentration: 1 μM, replicates: in singlicate; n = 1
A further assay deals with T1, BRK.
T1 construct: gene PTK6
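Also: KINOMEscan kinase panel screen.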

As for `COc1cc(Nc2nccc(N3CCC(NC(=O)c4cccc(NC(C)=O)c4)C3)n2)cc(OC)c1OC` (centres unmarked) [GSK1379754], the “%Inh” value with BLK was found to be 34%; in the assay with BMPR1A, 0%; in the assay on BMPR1B, 0%; in the assay with BMPR2 it was 0%; with BMX, 18%; in the assay with BRAF, 3%. In addition, the “%Inh” value was 19% in the assay with BRK; 26% with BRSK1; 0% in the assay on BRSK2; 0% with BTK; 0% in the assay on BUB1; 7% in the assay on CAMK1B. The “%Inh” value was determined as 27% in the assay with CAMK1D; 6% in the assay on CAMK1G; 40% in the assay on CAMK1; 0% in the assay with CAMK2A; 0% in the assay with CAMK2B; 0% in the assay on CAMK2D. Besides, the results for the “%Inh” value in the assay with CAMK2G and in the assay on CAMK4 were 21% and 0%, respectively.
For the molecule `CCc1ccnc(/C=C/c2n[nH]c3cc(Sc4ccccc4C(=O)NC)ccc23)c1`, the “%Inh” value in the assay on BLK was found to be 17%; with BMPR1A, 0%; with BMPR1B it was 0%; in the assay on BMPR2, 17%; with BMX, 0%; in the assay on BRAF it was 4%. The “%Inh” value is listed as 0% in the assay with BRK; 27% in the assay on BRSK1; 17% with BRSK2; 0% in the assay with BTK; 49% in the assay on BUB1; 8% with CAMK1B. For the same molecule, the “%Inh” value turned out to be 0% in the assay on CAMK1D; 2% in the assay on CAMK1G; 0% in the assay on CAMK1; 4% in the assay on CAMK2A; 0% with CAMK2B; 9% in the assay with CAMK2D. In addition, the “%Inh” value with CAMK2G came out at 18%; in the assay on CAMK4, 0%.
With `O=c1cc(N2CCOCC2)nc2n(Cc3cccc(Cl)c3Cl)c(C3CC3)nn12` [GSK2358994], the “%Inh” value in the assay on BLK was 0%; in the assay with BMPR1A, 15%; in the assay with BMPR1B, 0%; in the assay on BMPR2 it was 13%; in the assay on BMX it was 19%; with BRAF, 0%. Also, the “%Inh” value in the assay on BRK turned out to be 0%; with BRSK1 it was 3%; in the assay with BRSK2 it was 0%; with BTK, 0%; in the assay on BUB1 it was 0%; in the assay on CAMK1B, 0%. Further, the “%Inh” value with CAMK1D amounted to 0%; in the assay on CAMK1G, 5%; in the assay with CAMK1, 0%; in the assay on CAMK2A, 25%; in the assay with CAMK2B, 10%; in the assay on CAMK2D, 18%. Besides, the “%Inh” value in the assay on CAMK2G worked out at 0%; with CAMK4, 5%.
With `NCC(NC(=O)c1cc(-c2cn[nH]c2)c(-c2ccnc3[nH]ccc23)s1)c1ccccc1.O=C(O)C(F)(F)F.O=C(O)C(F)(F)F` (centres unmarked) [GSK1325775], the “%Inh” value with BLK is listed as 0%; with BMPR1A, 0%; in the assay with BMPR1B it was 80%; with BMPR2 it was 4%; in the assay on BMX, 0%; in the assay with BRAF, 0%. Also, the “%Inh” value in the assay with BRK came out at 0%; in the assay on BRSK1 it was 30%; with BRSK2 it was 21%; in the assay on BTK it was 0%; with BUB1, 94.6%; in the assay with CAMK1B, 49%. Also, the “%Inh” value in the assay with CAMK1D is reported as 50%; in the assay with CAMK1G it was 33%; in the assay on CAMK1, 41%; in the assay with CAMK2A, 0%; in the assay on CAMK2B it was 12%; in the assay on CAMK2D, 35%. Moreover, the “%Inh” value stood at 30% in the assay with CAMK2G and 0% in the assay with CAMK4.
As to `Cl.Nc1ncnc2occ(-c3ccc(NC(=O)Nc4cc(C(F)(F)F)ccc4F)cc3)c12` [SB-707548], the “%Inh” value worked out at 44% in the assay with BLK; 0% in the assay on BMPR1A; 0% in the assay with BMPR1B; 1% in the assay on BMPR2; 82% with BMX; 71% in the assay on BRAF. For the same molecule, the “%Inh” value was found to be 3% with BRK; 20% in the assay with BRSK1; 0% in the assay with BRSK2; 21% in the assay with BTK; 17% in the assay with BUB1; 36% in the assay with CAMK1B. Further, the “%Inh” value in the assay with CAMK1D is 23%; in the assay with CAMK1G it was 0%; in the assay with CAMK1, 22%; in the assay on CAMK2A it was 0%; in the assay with CAMK2B, 0%; in the assay with CAMK2D, 0%. Besides, the “%Inh” value is given as 25% with CAMK2G and 32% in the assay with CAMK4.
Regarding `CN1c2ccc(NCc3ccc(F)cc3)cc2-c2c(cnn2C)S1(=O)=O`, the “%Inh” value came out at 0% in the assay with BLK; 0% in the assay on BMPR1A; 1% in the assay with BMPR1B; 0% with BMPR2; 0% in the assay with BMX; 17% in the assay on BRAF. In addition, the “%Inh” value in the assay with BRK, in the assay on BRSK1, in the assay on BRSK2, with BTK, in the assay with BUB1 and with CAMK1B was 0% each time. In addition, the “%Inh” value was found to be 0% in the assay with CAMK1D; 0% in the assay with CAMK1G; 0% in the assay with CAMK1; 0% in the assay on CAMK2A; 0% in the assay on CAMK2B; 3% in the assay with CAMK2D. The “%Inh” value in the assay on CAMK2G is 15%; in the assay with CAMK4, 22%.
For `O=C(c1ccc(-c2cc(-c3c[nH]nc3-c3ccccn3)ccn2)cc1)N1CCOCC1` [GW812171], the “%Inh” value with BLK was 0%; in the assay with BMPR1A it was 0%; with BMPR1B, 11%; in the assay with BMPR2, 16%; in the assay on BMX it was 0%; with BRAF, 32%. Moreover, the “%Inh” value is 0% in the assay on BRK; 0% in the assay with BRSK1; 10% in the assay with BRSK2; 0% with BTK; 20% in the assay on BUB1; 0% with CAMK1B. The “%Inh” value with CAMK1D was 21%; with CAMK1G, 0%; in the assay on CAMK1, 14%; in the assay on CAMK2A it was 0%; with CAMK2B, 0%; with CAMK2D, 0%. The “%Inh” value with CAMK2G and in the assay on CAMK4 was 0% in each case.
Turning to `NS(=O)(=O)c1cccc(-c2ccc3ncc(N4CCOCC4)nc3c2)c1` [GSK1535721], the “%Inh” value with BLK is listed as 0%; in the assay on BMPR1A, 0%; in the assay on BMPR1B, 7%; in the assay on BMPR2 it was 2%; with BMX, 30%; in the assay with BRAF, 0%. For the same molecule, the “%Inh” value in the assay on BRK is 13%; with BRSK1 it was 0%; with BRSK2, 0%; with BTK, 1%; with BUB1 it was 0%; with CAMK1B, 7%. In addition, the “%Inh” value in the assay with CAMK1D amounted to 18%; in the assay with CAMK1G it was 15%; with CAMK1, 12%; in the assay with CAMK2A it was 0%; in the assay on CAMK2B, 2%; with CAMK2D it was 21%. Moreover, the “%Inh” value with CAMK2G is listed as 17%; in the assay on CAMK4, 0%.
In the case of `Nc1nc(-c2ccc3c(N)n[nH]c3c2)cc(N2CCCC2)n1` [GSK2227430], the “%Inh” value with BLK turned out to be 7%; in the assay on BMPR1A, 0%; with BMPR1B, 0%; in the assay on BMPR2 it was 0%; in the assay with BMX, 1%; with BRAF it was 0%. Moreover, the “%Inh” value in the assay with BRK is given as 20%; with BRSK1, 0%; in the assay with BRSK2 it was 0%; in the assay with BTK, 0%; in the assay with BUB1 it was 30%; in the assay on CAMK1B, 3%. The “%Inh” value with CAMK1D was 20%; in the assay with CAMK1G, 0%; in the assay on CAMK1, 25%; in the assay on CAMK2A, 0%; in the assay with CAMK2B, 0%; with CAMK2D it was 0%. Moreover, the “%Inh” value in the assay with CAMK2G is 21%; with CAMK4, 0%.
`CSc1ccc(-c2cc3ncnc(SCC(=O)O)c3s2)cc1`: the “%Inh” value in the assay with BLK came out at 10%; with BMPR1A, 0%; with BMPR1B, 0%; with BMPR2 it was 0%; in the assay on BMX it was 0%; in the assay with BRAF, 0%. Moreover, the “%Inh” value with BRK was 4%; in the assay on BRSK1 it was 6%; with BRSK2, 10%; with BTK it was 0%; in the assay with BUB1, 24%; with CAMK1B, 0%. Further, the “%Inh” value with CAMK1D, in the assay on CAMK1G, in the assay on CAMK1, with CAMK2A, in the assay on CAMK2B and in the assay on CAMK2D was 0% each time. The “%Inh” value is 0% in the assay with CAMK2G and 3% in the assay with CAMK4.

The record behind these values is publication PMC5540273 (PLoS ONE, 2017).
